Rows were chosen to be rich in hits. Some 6.2% of all compounds tested hit in one or more screens of this group.
S2 tox: viability counter-screen for ATXN expression inhibitors. Potency, µM (highest dose often 56.7 µM), most hits filed as cytotoxic. 400,000 compounds, 0.49% hits. S2 cells (HEK-293 line with an ATXN2-luciferase reporter) viability, CellTiter-Fluor protease fluorescence, 24 h. AID 651635; further: nearly all actives have a fitted effect of over 40% in size
HT1080NT lethal: kills 2HG-producing HT-1080-NT fibrosarcoma cells; Potency, µM (series often up to 46.1 µM), inactives show at the highest dose activity, negative = less viability, hits mostly cytotoxic; HT-1080-NT fibrosarcoma viability, CellTiter-Glo ATP luminescence, 48 h; 360,000 compounds, 1.6% hits;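 further: NT is the 2HG producing partner of a matched IDH1 knockdown line; 0% = DMSO-treated cells and -100% = media-only wells without cells; nearly all actives have a fitted effect of over 55% in size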
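Compounds were tested in concentration-response format on HT-1080-NT cells for 48 hours at 37 degrees C. Cell viability came from CellTiter-Glo luminescence; curves were classified by r2, response magnitude and activity.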
KB-V1 cytotox: kills drug-selected multidrug resistant KB-V1 cells; KB-V1 MDR cells viability, CellTiter-Glo, 72 h; Potency, µM (titrated, usually from 46.1 µM), hits mostly cytotoxic; 400,000 compounds, 3.4% hits; AID 1347076; further: on the % scale 0 is the no-effect control and ±100 the full control effect; nearly all actives have a fitted effect of over 60% in size
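Drug-selected KB-V1 cells, grown in DMEM lacking phenol red with 10% FBS, receive compound titrations; after three days at 37 degrees C, surviving cell ATP is quantified by CellTiter-Glo luminescence and responses normalized and curve-fitted.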
KB-3-1 cytotox: KB-3-1 parental cell cytotoxicity; KB-3-1 viability, CellTiter-Glo ATP luminescence, 72 h; Potency, µM (top dose mostly 46.1 µM), most hits filed as cytotoxic; 400,000 compounds, 1.4% hits; AID 1347075; further: on the % scale 0 is the no-effect control and ±100 the full control effect; nearly all actives have a fitted effect of over 60% in size
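Here the drug-naive KB-3-1 line serves as comparator for MDR sub-line selectivity; cells received compound titrations, 72 h at 37 °C, then CellTiter-Glo readout.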
HT1080 IDH1KD tx: kills HT-1080 cells with IDH1 knockdown; HT-1080 IDH1 knockdown viability, ATP luminescence, 48 h; Potency, µM (series often up to 46.1 µM), without a hit: at the top dose activity, negative = toxicity, hits mostly cytotoxic; 360,000 compounds, 2% hits;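 further: 0% = DMSO wells and -100% = cell-free medium wells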
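After a 2 h attachment period, IDH1KD HT-1080 cells took pin-transferred compound for 48 h at 37 °C; ATP-based luminescence after 10 min room-temperature reagent incubation reported viability.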
ATXN2 expr inh: ATXN2 expression inhibition | HEK-293 ATXN2-luciferase reporter, luminescence, 24 h | Potency, µM (doses to about 57 µM), without a hit: top-dose activity change, negative = inhibition, hits mostly inhibitors | 360,000 compounds, 0.72% hits; further: on the % scale 0 is the no-effect control and ±100 the full control effect; nearly all actives have a fitted effect of over 55% in size
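ATXN2-luciferase reporter cells (luciferase flanked by upstream and downstream ATXN2 gene portions) were treated 24 h at 37 °C with compounds at up to 57 uM. SteadyGlo luminescence gave expression; GF-AFC fluorescence gave viability.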
* marks the source's active call; other numbers are inactive results; i = inactive; ? = inconclusive; nt = not tested or not shown. The call rests on the fitted dose curve; in most records, active means well fitted curve in the direction sought with a large enough effect; inconclusive means small, poorly fitted or top-dose-only effect, or another doubt; inactive means no such curve, though single readings can be large; an effect the other way counts as inactive or inconclusive. Potency means the concentration at half of the fitted maximal effect.

SMILES	S2 tox	HT1080NT lethal	KB-V1 cytotox	KB-3-1 cytotox	HT1080 IDH1KD tx	ATXN2 expr inh
CC(C)n1ncc2c(C(=O)N3CCN(S(=O)(=O)c4cccc(F)c4)CC3)cc(C3CC3)nc21	i	-4%	i	i	10%	nt
Cc1cnc(Nc2ccc(OCCN3CCCC3)cc2)nc1Nc1cccc(S(=O)(=O)NC(C)(C)C)c1	nt	nt	nt	nt	nt	4%
Cn1cc([N+](=O)[O-])c(C(=O)Nc2ccc(Br)cn2)n1	i	11µM*	?	?	7.1µM*	19%
O=c1c2ccccc2sc2c(CO)ccc(NCCN3CCCCC3)c12	?	-28%	16µM*	?	?	19µM*
CC(=O)c1cccc(NC(=O)C2Cc3c(-c4ccco4)ccnc3O2)c1 (centres undefined)	i	-15%	4.6µM*	?	-28%	?
CCC1(C2CCN(C(=O)c3ccccc3C)CC2)NC(=O)N(CCc2scnc2C)C1=O (centres undefined)	i	nt	nt	nt	nt	nt
COC(=O)c1sc(-c2ccc(C(C)(C)C)cc2)cc1NC(=O)COCC(=O)O	?	16µM*	i	i	21µM*	-5%
CCOc1ccc(C2CC(=O)Nc3nc(SCc4ccccc4C)[nH]c(=O)c32)cc1OC (centres undefined)	i	nt	i	i	nt	9%
COc1ccc(S(=O)(=O)N(CC(=O)NC(C)c2ccccc2)c2ccc(C)cc2)cc1OC (centres undefined)	22µM*	nt	?	i	nt	?
CCOC(=O)C1=C(O)c2ccccc2C(=O)/C1=C\c1ccc(CC)cc1	?	11µM*	?	12µM*	8.9µM*	?
CCOC(=O)Oc1ccc(CCNC(=O)[C@H](CCSC)NC(C)=O)cc1OC(=O)OCC	i	nt	nt	nt	nt	12%
CCOC(=O)Cn1c(=O)n(C2CCCCC2)c2nc(-c3ccc(OC)cc3)nc(C(N)=O)c21	i	nt	i	?	nt	-13%
CCC1Sc2ccccc2N(CC(=O)NCc2ccccc2OC)C1=O (centres undefined)	i	1%	21µM*	i	3%	20%
CC1=C(C(=O)N2CCOCC2)CC(CC(=O)NC(c2ccccc2)c2ccccc2)C(=O)N1CCC1=CCCCC1 (centres undefined)	i	-19%	10µM*	i	-17%	-11%
O=C(NNc1ccccc1)C(=O)NNS(=O)(=O)c1ccc(CCCl)cc1	i	?	i	?	?	nt
OC1(C#Cc2c(-c3ccsc3)oc3ccc(N4CCOCC4)cc23)CCCCC1	?	?	i	?	?	-29%
CCOc1ccc(CCNC(=O)CSc2nn(-c3ccc(C)c(Cl)c3)c(=S)s2)cc1OCC	i	9%	6.5µM*	i	13%	0%
N#Cc1nc(-c2ccc(F)cc2)oc1N1CCC(C(N)=O)CC1	i	10%	i	i	-3%	nt
CC(O)(COc1ccccc1)c1ccc2c(c1)CN(Cc1cccc3ncccc13)CCO2 (centres undefined)	i	nt	nt	nt	nt	nt
CC(C)(C)c1ccc(S(=O)(=O)N2CCN(c3nc(-c4cccs4)nc4ccccc34)CC2)cc1	nt	18%	nt	nt	-2%	nt
COc1ccc(Cl)cc1-c1cc(C(=O)NCc2ccccc2)[nH]n1	i	-30%	i	i	-28%	-1%
Cc1ccnc(NC(=O)/C=C/c2cccs2)c1	i	?	12µM*	?	?	10%
Cc1nc(CSc2nnc(Nc3cccc(C)c3C)s2)cs1	i	18%	18µM*	i	13%	5%
